Values joined by “and” are separate entries in the source; they are usually repeats but may differ in a detail not shown here. Identical values can stand only once. The campaign covered roughly 16,000 compounds. About 4,000 (25%) were called active. Another 26% or so got no clear call; they are omitted. Calls follow the shape of the dose curve; as a rule, active = well fitted curve in the direction sought with a large enough effect; inconclusive = small, poorly fitted or top-dose-only effect, or effect the other way; inactive = no such curve, though single readings can be large or run the other way. A selection follows. Where a structure was tested more than once in an assay, its records may differ in their call.
Each compound was assayed against Cytochrome P450 2C9 (Homo sapiens) (UniProt P11712) (assay: Cytochrome panel assay with activity outcomes). Conditions: recombinant CYP, pro-luciferin dealkylation, luminescence, p450-cyp2c9; series mostly up to 57.1 µM; activity, negative = inhibition: at the top concentration.
% is scaled to controls: 0 for no effect and ±100 for the full control effect.

Sequence of Cytochrome P450 2C9 (Homo sapiens) (P11712 whole entry, looked up): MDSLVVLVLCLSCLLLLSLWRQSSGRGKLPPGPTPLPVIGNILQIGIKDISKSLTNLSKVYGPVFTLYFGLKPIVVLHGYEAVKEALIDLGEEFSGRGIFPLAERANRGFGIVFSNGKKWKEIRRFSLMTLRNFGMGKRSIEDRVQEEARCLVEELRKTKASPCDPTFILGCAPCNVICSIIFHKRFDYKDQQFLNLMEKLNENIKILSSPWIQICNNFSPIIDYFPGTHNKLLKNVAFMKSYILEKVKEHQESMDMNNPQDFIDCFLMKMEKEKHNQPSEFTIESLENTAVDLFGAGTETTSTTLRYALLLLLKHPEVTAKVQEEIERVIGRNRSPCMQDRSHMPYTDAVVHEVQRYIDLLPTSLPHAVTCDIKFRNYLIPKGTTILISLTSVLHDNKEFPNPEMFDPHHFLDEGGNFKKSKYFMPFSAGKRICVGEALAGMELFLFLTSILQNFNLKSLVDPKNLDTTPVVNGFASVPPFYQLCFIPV

Compound | activity, negative = inhibition | AC50
C[C@@H](C(=O)Nc1ccc2ccccc2c1)[C@@H]1C[C@@]1(C)[C@@H](NC(=O)OCc1ccccc1)c1ccccc1 | 6.52% (inactive) | –
Cc1ccc2nc(NC(=O)CSCC(=O)OCC(=O)c3ccc(Br)cc3)sc2c1 | – | 14.1 µM (active)
CCCC[C@@H]1C[C@H]1C(NC(=O)c1cccnc1)c1ccc(-c2ccccc2)cc1 (some centres not stated) | – | 5.01 µM (active)
CC(C)CC(=O)N1CCC(O)(CS(=O)(=O)Cc2ccc(Cl)cc2)CC1 | -24.6% (inactive) | –
O=C(CSc1nc2ccccc2s1)N1c2ccccc2Sc2ccccc21 | – | 1.12 µM (active)
O=C(c1cccc(F)c1)N1CCC2(CCN(Cc3ccccc3)CC2)CC1 | 6.78% (inactive) | –
c1ccc2c(CSCCc3ccncc3)cccc2c1 | – | 0.0631 µM (active)
C=CCN(CC=C)C(=S)Nc1ccccc1 | -11.8% (inactive) | –
Cc1cnc(CNc2cc(-c3ccccc3CN(C)C)ncn2)cn1 | 10.9% [at 2.29 µM] (inactive) | –
COC(=O)[C@@]1(Cc2ccc(OC)cc2)[C@H]2c3cc(C(=O)N4CCCC4)n(Cc4ccc(Cl)c(C(F)(F)F)c4)c3C[C@H]2CN1C(=O)c1ccccc1 | – | 20 µM (active)
Cc1cc2c(c(=O)o1)[C@@H](O)[C@H]1O[C@@H]1C2=O | -1.55% [at 11.4 µM] (inactive) | –
COc1ccc(NC(=O)N2CCCC3(CCN(S(=O)(=O)c4ccccc4)CC3)C2)cc1 | – | 20 µM (active)
CNc1c2c(nn1C)CCCC2 | 9.75% (inactive) | –
CC(=O)Nc1ccc(N2C(=O)CC(c3ccccc3)CC2=O)cc1 | -18% (inactive) | –
O=C(O)[C@H]1CCCN(CCC=C(c2ccccc2)c2ccccc2)C1 | – | inactive and 7.94 µM (active)
CC(NC(=O)c1ccc(Cn2cc([N+](=O)[O-])cn2)o1)c1ccccc1 (configuration not stated) | – | 6.31 µM (active)
O=C(c1ccncc1)N1CCC[C@@]2(CCN(Cc3ccccc3)C2)C1 | -19% (inactive) | –
O=S(=O)(O)c1ccc(N=Nc2ccc3c(S(=O)(=O)O)cccc3c2O)c2ccccc12 | -12.3% [at 11.4 µM] (inactive) | –
COCCn1c(=O)c(-c2ccc(Cl)cc2)nc2cnc(N3CCOCC3)nc21 | -14.6% (inactive) | –
O=S(=O)(c1ccccc1)N1CCC2(CCN(Cc3nccs3)CC2)CC1 | -24.4% (inactive) | –
COc1ccc(-c2nc3cnc(N4CCN(C)CC4)nc3n(C)c2=O)cc1 | -18.2% (inactive) | –
Cc1ccc(S(=O)(=O)N[C@H]2COC(=O)[C@@H](Cc3ccccc3)NC(=O)[C@@H](C)COC(=O)C/C=C\[C@@H]2C)cc1 | 7.81% [at 11.4 µM] (inactive) and -8.92% [at 11.4 µM] (inactive) | –
CN(C)c1ncc2nc(-c3ccc(F)cc3)c(=O)n(C)c2n1 | -0.0101% (inactive) | –

Compound | activity, negative = inhibition | AC50
CSc1nc2cc(S(=O)(=O)N3CCCCC3)ccc2s1 | -29.2% [at 11.4 µM] (inactive) | –
Brc1ccc([C@H]2CN3CCSC3=N2)cc1 | -16% (inactive) | –
O=C1O[C@@H]([C@H](O)[C@H](O)[C@H](O)CO)[C@@H](O)[C@@H]1O | -8.59% [at 11.4 µM] (inactive) | –
CNS(=O)(=O)c1ccccc1C(=N)c1ccccc1 | 9.68% [at 11.4 µM] (inactive) | –
Cc1nc(-c2cccc(NC(=O)c3cc4cc(Br)ccc4oc3=O)c2)cs1 | -14.4% (inactive) | –
O=C(Nc1nnc(-c2ccc(Cl)cc2)o1)Nc1ccccc1Cl | -14.2% (inactive) | –
COc1ccc(CCN2C(=O)C(Oc3ccccc3C)C2c2ccc3c(c2)OCO3)cc1OC (configuration not stated) | – | 7.94 µM (active)
CSc1nc2c(c(=O)[nH]1)C(c1ccncc1)C(C(=O)OC(C)C)=C(C)N2 (configuration not stated) | – | 7.94 µM (active)
Cc1cccc(N(C)S(=O)(=O)c2ccc3[nH]c(=O)c(=O)[nH]c3c2)c1 | – | 4.47 µM (active)
CN(C)c1cc(-c2cccc(NS(C)(=O)=O)c2)ncn1 | 16.1% [at 2.29 µM] (inactive) | –
C/C(CC(=O)NCc1ccco1)=N\NC(=O)Cc1ccccc1 | -20.5% (inactive) | –
Cc1noc(C)c1C(=O)N1CCC2(CC1)CCN(c1ccncc1)CC2 | – | 10 µM (active)
CN1CCN(c2nc(-c3ccccc3)cc(C(F)(F)F)n2)CC1 | -8.43% (inactive) | –
O=C1CC(=Nc2ccccc2)NN1c1ccccc1 | – | 2.82 µM (active)
O=C(NNC(=S)NC(=O)c1cccnc1)c1ccccc1 | – | 5.62 µM (active)
Cn1c(SCc2nc3ccccc3n2CCO)nc2ccccc21 | -20.4% (inactive) | –
CCNc1ncc2nc(-c3ccccc3)c(=O)n(CCC#N)c2n1 | 11.2% (inactive) | –
CC(C)=CCC/C(C)=C/CO/N=C1/[C@H]2O[C@@H]2[C@@H](O)[C@H]2[C@H]1CCn1c(=O)n(Cc3cc4c(cc3Cl)OCO4)c(=O)n12 | -2.9% [at 11.4 µM] (inactive) | –
[N-]=[N+]=Nc1ccc(C(=O)CSC[C@@H](NC(=O)CC[C@@H](N)C(=O)O)C(=O)NCC(=O)O)cc1 | 15.4% (inactive) | –
CCN(CC)C(=O)C1CC(=O)N(c2ccc(OC)cc2)C1c1ccc(OC)cc1 (configuration not stated) | -35.3% (inactive) | –
CCOC(=O)N1CCC(NC(=O)C2CCN(S(=O)(=O)N3CCCC3)CC2)CC1 | 2.87% (inactive) | –
Cc1ccccc1Cn1cc(NC(=O)CSc2nc3c(c(C(F)(F)F)n2)CCc2ccccc2-3)cn1 | – | 1.78 µM (active)
COc1cc2cc3c(N)c(C(=O)Nc4sc(C)c(C)c4C#N)sc3nc2cc1OC | -13.7% (inactive) | –

Compound | activity, negative = inhibition | AC50
O=C(O)[C@H]1C[C@@H](CP(=O)(O)O)CCN1 | -28.6% (inactive) | –
CCS(=O)(=O)c1ccc2oc(Nc3cc(C)cc(C)c3)nc2c1 | – | 8.91 µM (active)
COCCn1c(=O)c(-c2cc(F)cc(F)c2)nc2cnc(N(C)C)nc21 | 20.2% (inactive) | –
CCOc1ccc(N2CC(C(=O)NCc3cccc(C)c3)CC2=O)cc1 (configuration not stated) | – | 12.6 µM (active)
Cc1cnc(CNc2ncncc2-c2ccccc2C#N)cn1 | -5.28% [at 2.29 µM] (inactive) | –
COc1ccc(NC(=O)N2CCCC3(CCNCC3)C2)cc1 | -5.11% (inactive) | –
COc1ccc(C(C)=O)c(OC(=O)c2ccco2)c1 | -23.6% (inactive) | –
CCOc1cc(C2NN=C(c3ccccc3)S2)ccc1OCc1ccccc1Cl (configuration not stated) | – | 8.91 µM (active)
CCNc1ncc2ncc(=O)n(Cc3ccc(F)cc3)c2n1 | – | 20 µM (active)
CC(C)(C)c1onc(OCP(=O)(O)O)c1C[C@@H](N)C(=O)O | 6.09% (inactive) | –
CN(C)CCNC(=O)C1CCCNC1=O (configuration not stated) | 1.04% (inactive) | –
COc1ccccc1NC(=O)[C@H](COCc1ccccc1)NC(=O)OC(C)(C)C | – | 7.94 µM (active)
C=CCC(NCc1ccco1)c1ccc(OC)cc1 (configuration not stated) | -46.1% (inactive) | –
O=C(O)CC/C=C\CC[C@H]1[C@@H](N2CCCCC2)[C@@H](O)C[C@@H]1OCc1ccc(-c2ccccc2)cc1 | 11.9% (inactive) | –
Cn1cc(-c2nc3cncnc3n(-c3ccccc3)c2=O)c2ccccc21 | -9.34% (inactive) | –
Cn1c(CNS(=O)(=O)c2ccc(F)cc2)n[nH]c1=S | -10.4% (inactive) | –
CCOc1c2ccc(C(=O)NCc3ccc4c(c3)OCO4)cc2nn1CC | – | 14.1 µM (active)
COc1cc2c(cc1OC)CN(C(=S)Nc1ccccc1)CC2 | – | 4.47 µM (active)
C[C@]12CC[C@H]3c4ccc(O)cc4CC[C@@H]3[C@H]1CC[C@@H]2OC(=O)CCC1CCCC1 | 17.9% [at 11.4 µM] (inactive) | –
O=C(O)Cc1cc(Cl)ccc1O | 12.8% [at 11.4 µM] (inactive) | –
CCCCC(=O)Nc1nnc(SCC(=O)NC2CCCC2)s1 | -4.72% (inactive) | –
Cc1cccc(C(=O)N2CCN(c3ccc([N+](=O)[O-])c(NCc4ccco4)c3)CC2)c1 | – | 3.55 µM (active)
O=C(Nc1ncc(Cc2cccc(Cl)c2)s1)c1cccs1 | – | 11.2 µM (active)

Compound | activity, negative = inhibition | AC50
Cc1cnc(CNc2nc(-c3ccccc3C(F)(F)F)nc3ccccc23)cn1 | -16.4% [at 2.29 µM] (inactive) | –
Cc1ccc(-n2nc(C)c3c2OC(N)=C(C#N)C3c2ccco2)cc1 (configuration not stated) | – | 6.31 µM (active)
CNC(=S)Nc1ccc(Nc2ccccc2)cc1 | – | 39.8 µM (active)
FC(F)Sc1ccc(N=C2NN=C(c3ccc4c(c3)OCCO4)CS2)cc1 | – | 22.4 µM (active)
c1ccc(-c2nnn(CCN3CCCCC3)n2)cc1 | 3.45% [at 11.4 µM] (inactive) | –
O=c1c2ccccc2sc2c(CO)ccc(NCCN3CCCCC3)c12 | 17.3% [at 11.4 µM] (inactive) | –
N=C1/C(=C/c2cccs2)C(=O)N=C2SN=C(SCc3ccccc3)N12 | – | 0.316 µM (active)
N[C@@H](Cc1cnc[nH]1)C(=O)O | 22.8% (inactive) | –
O=C(NNS(=O)(=O)c1ccc(Cl)cc1)C1CCN(Cc2ccccc2)CC1 | -17.3% (inactive) | –
OC[C@@H]1O[C@H](O)[C@@H](Cl)[C@H](O)[C@@H]1O | 13.7% (inactive) | –
O=C(O)c1ccc(SSc2ccc(C(=O)O)cn2)nc1 | – | 1.58 µM (active)
O=C(NNC(=S)Nc1ccccc1)C1CC1 | -20.4% (inactive) | –
CC(C)NC(=O)N1CCC2(CC1)CCN(C(=O)c1cccc(F)c1)CC2 | 27.3% (inactive) | –
CC1CC2=C(NC(=S)NC2c2ccc(F)cc2)/C(=C/c2ccc(F)cc2)C1 (configuration not stated) | – | 8.91 µM (active)
Cc1ccccc1/C=C1\OC(=O)c2ccccc21 | 33.4% (inactive) | –
O=C(Nc1ccc2ccccc2c1)c1onc2c1CCCC2 | -24.2% (inactive) | –
Cn1c(=O)[nH]c(=O)c2c1nc(CN(Cc1ccccc1)Cc1ccccc1)n2CCN1CCOCC1 | – | 15.8 µM (active)
O=C(N/N=C/c1cc([N+](=O)[O-])ccc1N1CCNCC1)c1ccc([N+](=O)[O-])cc1 | -9.44% (inactive) | –
Cc1ccc(C(=O)N2CCN(c3ccc(C(F)(F)F)cn3)CC2)cc1 | – | 15.8 µM (active)
O=[N+]([O-])c1ccc(/C=N/n2c(COc3ccccc3)n[nH]c2=S)cc1 | – | 2.82 µM (active)
CCN(CC)CCOc1ccc(Cc2ccccc2)cc1 | – | 15.8 µM (active)
CN(C)CCOC(=O)[C@@H](c1ccccc1)C1(O)CCCC1 | 0.789% [at 25.6 µM] (inactive) | –
Cc1ccc(Cl)cc1N1CCN(S(=O)(=O)c2ccc3c(c2)OCCO3)CC1 | – | 2.82 µM (active)

Source: PubChem BioAssay AID1851 (National Center for Advancing Translational Sciences (NCATS), 2009)
